SMILES strings stand for the structures. Results filed as inconclusive are left out. Activity calls are given as the source filed them. Unless noted, calls follow the shape of the full dose curve.

The nature of test [1]: qHTS assay to identify small molecule antagonists of the sonic hedgehog signaling (Shh) pathway (AID 1259369). Also: nearly all actives have a fitted effect of over 45% in size. Also: potency is read from the fitted curve at half-maximal effect. Put shortly:
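Gli1 transcriptional reporter (firefly Luc) in NIH/3T3 background, conditioned-medium activated. 24hr exposure, luminescence endpoint.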

Test [2] addresses Estrogen receptor beta (Homo sapiens) (UniProt Q92731). The experiment in a line: qHTS assay to identify small molecule agonists of the estrogen receptor beta (ER-beta) signaling pathway (AID 1259377; active = well fitted activation curve with a large enough effect in the signal ratio in the repeat runs, not every such curve was filed as active; the % refers to the signal ratio). In outline:
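Measured by fluorescence intensity from a B/G FRET beta-lactamase substrate (2 h, room temperature) in ER-beta-UAS-bla HEK293T cells treated with DMSO-dissolved compounds for 16 hr at 37C and 5% CO2.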
On the technique in general: Quantitative high-throughput screening tests each substance at several concentrations.

The nature of test [3]: qHTS assay to identify small molecule agonists of the androgen receptor (AR) signaling pathway in the presence of an antagonist - cell viability counter screen (AID 1259379; active = well fitted curve in the direction sought with a large enough effect in the repeat runs; an effect the other way counts as inactive or inconclusive; also: nearly all actives have a fitted effect of over 25% in size; also: potency is read from the fitted curve at half-maximal effect). Put shortly: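 Counter screen for cell viability run in parallel with the AR agonist-mode luciferase assay. MDA-kb2 cells were co-treated with nilutamide (3.0uM final) and compounds, then incubated 16 hr at 37C, and CellTiter-Fluor fluorescence was measured.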

A short description of test [4]: qHTS assay to identify small molecule agonists of the estrogen receptor beta (ER-beta) signaling pathway - cell viability counter screen (AID 1259380; active = well fitted curve in the direction sought with a large enough effect in the repeat runs; an effect the other way counts as inactive or inconclusive; also: nearly all actives have a fitted effect of over 30% in size; also: potency is read from the fitted curve at half-maximal effect). In outline: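 In this qHTS counter screen, HEK293T cells carrying an ER-beta/UAS beta-lactamase reporter, grown in 2% charcoal-stripped FBS, received compound for 16 hr; ATP-based CellTiter-Glo luminescence was then read after 30 min at room temperature.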

Test [5] in a line: qHTS assay to identify small molecule antagonists of the estrogen receptor beta (ER-beta) signaling pathway - cell viability counter screen (AID 1259382; active = well fitted curve in the direction sought with a large enough effect in the repeat runs; an effect the other way counts as inactive or inconclusive; also: series mostly up to about 92 µM; nearly all actives have a fitted effect of over 55% in size). In outline:
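HEK293T ER-beta-UAS-bla, 2% charcoal-stripped FBS; compounds + 1nM E2 16 hr 37C; CellTiter-Glo luminescence, 30 min RT.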

The nature of test [6]: qHTS assay to identify small molecule agonists or antagonists of the thyroid stimulating hormone receptor (TSHR) signaling pathway - wild type cell line counter screen (AID 1259384). Put shortly: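 Wild-type HEK293 cells were plated 18 h at 37 C/5% CO2, pin-dosed with compound plus Ro20-1724 medium, held 30 min at room temperature, then given cAMP-d2 and anti-cAMP-cryptate; fluorescence was read after 1 h. Fifteen concentrations, triplicate.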

The target of test [7] is Thyrotropin receptor (Homo sapiens) (UniProt P16473). Kind of test: qHTS assay to identify small molecule antagonists of the thyroid stimulating hormone receptor (TSHR) signaling pathway (AID 1259385). Also: nearly all actives have a fitted effect of over 20% in size. Put shortly:
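TSHR-HEK293 cells were plated and held 18 h at 37C/5% CO2, then given compound plus Ro20-1724 and stimulated with TSH at 1.5 ng/mL final. After 30 min at room temperature, cAMP was detected with cAMP-d2/anti-cAMP-cryptate (1 h) by fluorescence.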

Test [8] concerns the target Estrogen receptor beta (Homo sapiens) (UniProt Q92731). The experiment in a line: qHTS assay to identify small molecule antagonists of the estrogen receptor beta (ER-beta) signaling pathway (AID 1259378; active = well fitted inhibition curve with a large enough effect in the signal ratio in the repeat runs, not every such curve was filed as active; the % refers to the signal ratio). Put shortly:
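ER-beta-UAS-bla HEK293T (GripTite) cells in 2% charcoal-stripped FBS medium were preincubated 6 hr at 37C, dosed with compound, then stimulated with 1 nM E2 (final) for 16 hr; beta-lactamase reporter read by B/G FRET fluorescence after 2 hr substrate loading.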

Test [9] addresses Estrogen receptor (Homo sapiens) (UniProt P03372). The experiment in a line: qHTS assay to identify small molecule agonists of the estrogen receptor alpha (ER-alpha) signaling pathway in the presence of an antagonist (AID 1259383). Also: top concentration of the series differs between compounds; nearly all actives have a fitted effect of over 15% in size. In outline:
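ER-alpha agonism measured under antagonist challenge: 10.0nM ICI-182,780 (final) plus compound, 15 concentrations, 22hr, VM7Luc4E2 ERE-luciferase cells. Read by luminescence.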

The target in test [10] is Androgen receptor (Homo sapiens) (UniProt P10275). The experiment in a line: qHTS assay to identify small molecule agonists of the androgen receptor (AR) signaling pathway in the presence of an antagonist (AID 1259381). Also: nearly all actives have a fitted effect of over 15% in size. Put shortly: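 AR antagonist background: nilutamide 3.0uM final. Cell line: MDA-kb2, MMTV-driven luciferase, responsive to both AR and GR. Exposure 16hr, 37C, no CO2; ONE-Glo luminescence.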
Chain of Androgen receptor (Homo sapiens) (P10275 whole entry, looked up): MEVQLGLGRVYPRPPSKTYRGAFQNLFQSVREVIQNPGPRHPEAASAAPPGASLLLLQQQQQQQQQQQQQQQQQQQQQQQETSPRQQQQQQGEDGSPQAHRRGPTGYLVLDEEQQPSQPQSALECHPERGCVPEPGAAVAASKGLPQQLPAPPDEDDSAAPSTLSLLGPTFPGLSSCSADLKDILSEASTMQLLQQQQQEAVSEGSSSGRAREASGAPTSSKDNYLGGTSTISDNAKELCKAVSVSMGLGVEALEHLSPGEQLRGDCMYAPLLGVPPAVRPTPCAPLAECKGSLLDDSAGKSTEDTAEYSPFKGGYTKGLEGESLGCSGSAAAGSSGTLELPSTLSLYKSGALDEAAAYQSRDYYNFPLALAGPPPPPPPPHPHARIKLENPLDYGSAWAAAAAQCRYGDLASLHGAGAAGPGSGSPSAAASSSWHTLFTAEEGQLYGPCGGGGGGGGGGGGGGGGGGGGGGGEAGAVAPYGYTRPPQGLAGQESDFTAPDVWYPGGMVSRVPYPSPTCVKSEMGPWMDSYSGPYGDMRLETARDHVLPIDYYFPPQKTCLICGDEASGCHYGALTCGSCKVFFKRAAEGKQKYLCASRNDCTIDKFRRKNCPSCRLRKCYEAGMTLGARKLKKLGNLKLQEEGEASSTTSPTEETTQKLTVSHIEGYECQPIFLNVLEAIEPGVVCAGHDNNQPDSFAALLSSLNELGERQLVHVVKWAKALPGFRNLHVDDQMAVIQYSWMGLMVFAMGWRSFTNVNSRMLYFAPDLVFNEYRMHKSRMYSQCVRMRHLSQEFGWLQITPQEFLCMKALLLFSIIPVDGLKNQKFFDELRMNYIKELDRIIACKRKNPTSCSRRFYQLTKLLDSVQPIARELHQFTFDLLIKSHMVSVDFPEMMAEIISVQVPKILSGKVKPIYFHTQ

Chain of Estrogen receptor beta (Homo sapiens) (Q92731 whole entry, looked up): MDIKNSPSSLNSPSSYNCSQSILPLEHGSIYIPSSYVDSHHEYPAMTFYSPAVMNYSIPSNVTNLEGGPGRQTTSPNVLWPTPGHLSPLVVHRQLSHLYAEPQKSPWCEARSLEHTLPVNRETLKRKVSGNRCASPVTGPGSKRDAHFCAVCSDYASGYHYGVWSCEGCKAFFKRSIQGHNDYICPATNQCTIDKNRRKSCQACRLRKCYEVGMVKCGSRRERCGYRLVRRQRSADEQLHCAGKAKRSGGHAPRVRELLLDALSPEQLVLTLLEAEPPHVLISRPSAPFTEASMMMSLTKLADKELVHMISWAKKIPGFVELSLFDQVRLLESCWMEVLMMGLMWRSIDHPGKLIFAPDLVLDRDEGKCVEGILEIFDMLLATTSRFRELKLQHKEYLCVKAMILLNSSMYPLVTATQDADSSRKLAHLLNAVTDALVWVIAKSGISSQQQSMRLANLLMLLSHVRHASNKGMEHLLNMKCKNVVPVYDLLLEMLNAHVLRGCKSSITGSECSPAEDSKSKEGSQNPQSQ
Chain of Thyrotropin receptor (Homo sapiens) (P16473 whole entry, looked up): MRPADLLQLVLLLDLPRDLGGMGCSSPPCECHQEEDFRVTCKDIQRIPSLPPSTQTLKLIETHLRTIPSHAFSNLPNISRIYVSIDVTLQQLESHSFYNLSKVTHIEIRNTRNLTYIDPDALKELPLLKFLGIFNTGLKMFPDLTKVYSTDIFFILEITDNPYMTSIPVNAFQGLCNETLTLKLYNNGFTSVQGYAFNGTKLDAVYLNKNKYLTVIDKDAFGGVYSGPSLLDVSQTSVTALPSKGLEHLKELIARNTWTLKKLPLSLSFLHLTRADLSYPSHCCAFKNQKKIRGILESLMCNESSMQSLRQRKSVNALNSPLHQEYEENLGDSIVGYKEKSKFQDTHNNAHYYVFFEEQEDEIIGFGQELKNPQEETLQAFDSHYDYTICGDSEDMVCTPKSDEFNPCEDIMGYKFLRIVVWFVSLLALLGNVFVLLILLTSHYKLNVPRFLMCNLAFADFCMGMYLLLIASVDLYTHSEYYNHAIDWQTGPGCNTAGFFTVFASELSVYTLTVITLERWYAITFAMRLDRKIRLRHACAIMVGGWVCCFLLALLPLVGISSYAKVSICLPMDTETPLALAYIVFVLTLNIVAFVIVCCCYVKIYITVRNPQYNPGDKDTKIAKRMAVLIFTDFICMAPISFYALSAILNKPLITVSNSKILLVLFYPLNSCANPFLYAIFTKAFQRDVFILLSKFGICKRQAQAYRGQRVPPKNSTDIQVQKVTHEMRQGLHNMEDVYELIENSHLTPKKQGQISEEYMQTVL
Chain of Estrogen receptor (Homo sapiens) (P03372 whole entry, looked up): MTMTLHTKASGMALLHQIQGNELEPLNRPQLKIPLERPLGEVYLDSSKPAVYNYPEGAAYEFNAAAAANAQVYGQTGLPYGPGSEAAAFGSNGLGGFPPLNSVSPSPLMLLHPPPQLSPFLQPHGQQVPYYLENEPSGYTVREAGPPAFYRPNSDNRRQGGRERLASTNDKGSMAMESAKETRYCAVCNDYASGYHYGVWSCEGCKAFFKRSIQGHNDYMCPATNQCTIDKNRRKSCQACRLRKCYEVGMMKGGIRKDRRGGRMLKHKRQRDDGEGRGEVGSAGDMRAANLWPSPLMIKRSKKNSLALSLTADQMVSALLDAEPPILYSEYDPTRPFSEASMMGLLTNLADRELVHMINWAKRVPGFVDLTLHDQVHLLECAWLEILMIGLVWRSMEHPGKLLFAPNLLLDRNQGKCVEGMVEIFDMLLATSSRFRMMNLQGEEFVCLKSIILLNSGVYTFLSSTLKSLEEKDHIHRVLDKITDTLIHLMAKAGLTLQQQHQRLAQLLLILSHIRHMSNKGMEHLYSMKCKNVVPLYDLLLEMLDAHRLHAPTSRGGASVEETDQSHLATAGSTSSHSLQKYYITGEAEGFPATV

On to `CCN(CC)CCOC(=O)C(C)(c1ccccc1)c1ccccc1`, for which the Potency result in test [1], in test [3], in test [4], in test [5], in [6] and in test [7] was “inactive” each time. Besides, in test [2], the call was inactive.

In the case of `Nc1n[nH]c(N)n1`, the Potency entry in test [1], in test [8], in test [4], in [5], in test [6] and in test [7] was “inactive” in each case. For the same compound, in [2], the result was inactive.

With `CC(CC(C#N)(c1ccccc1)c1ccccc1)N(C)C` (stereo not given), the Potency entry in test [1], in [3], in [9], in test [6] and in test [7] was “inactive” throughout. In addition, the compound was classed as inactive in [2]. Further, the Potency in [4] was 60.8 µM (active).

On to `COc1cc(OC)nc(NC(=O)NS(=O)(=O)c2ncccc2OCC(F)(F)F)n1`, for which the Potency entry in test [1], in [8], in test [3], in test [5], in test [9] and in test [6] was “inactive” each time. For the same compound, the Potency result in test [7] is “inactive”.

Consider `CCOP(=S)(OCC)Oc1nc(Cl)n(C(C)C)n1`, for which the Potency result in test [1], in test [3], in [4], in [5] and in test [9] was “inactive” throughout.

With `CCCCCCBr`, the Potency entry in test [1], in test [3], in test [4], in test [5], in test [6] and in test [7] was “inactive” each time.

For `CCNc1nc(NC(C)C)nc(OC)n1`, the Potency result in [1], in [3], in test [4], in test [5], in [6] and in test [7] was “inactive” each time.

On to `CC(CCc1ccccc1)NC(C)C(O)c1ccc(O)cc1` (stereo not given), for which the Potency result in test [1], in test [3], in [5], in test [9], in test [6] and in test [7] was “inactive” in each case.

Take `O=[N+]([O-])c1cccc2c([N+](=O)[O-])cccc12`: the Potency entry in [1], in [10] and in [7] was “inactive” in each case. Besides, in test [4], the Potency was 10.9 µM (active).

With `O=C(CCN1CC1)OCC(CO)(COC(=O)CCN1CC1)COC(=O)CCN1CC1`, the Potency entry in test [1], in [3], in test [4], in [5], in test [6] and in test [7] was “inactive” throughout.

For `CNC(=O)Oc1cccc(C(C)C)c1`, the Potency entry in test [1], in [3], in test [4], in test [5], in [6] and in test [7] was “inactive” each time.

Regarding `Cc1cc(C)nc(Nc2ccccc2)n1`, the Potency result in test [1], in test [3], in test [4], in test [5], in test [9] and in test [6] was “inactive” each time. In test [7], the Potency entry was “inactive”.

In the case of `C=CCC1=C(C)[C@@H](OC(=O)[C@@H]2[C@@H](C=C(C)C)C2(C)C)CC1=O`, the Potency entry in test [1], in test [9] and in test [6] was “inactive” in each case. For the same compound, the Potency in test [3] was 48.6 µM (active).

Regarding `ClCC(Cl)Cl`, the Potency result in test [1], in test [3], in [4], in test [5], in test [6] and in [7] was “inactive” in each case.

On to `CC1CCC(=O)O1` (stereo not given), for which the Potency result in [1], in test [3], in [4], in [5] and in test [6] was “inactive” in each case.

Consider `ClCCCN1CCN(c2cccc(Cl)c2)CC1`, for which the Potency entry in [1], in [3], in test [4], in [5], in test [9] and in test [6] was “inactive” in each case. Besides, the Potency result in [7] is “inactive”.

With `CN(C)CCc1ccc(O)cc1`, the Potency result in test [1], in test [3], in test [4], in [5], in test [6] and in test [7] was “inactive” each time.

Take `CNC(=O)Oc1ccc(N(C)C)c(C)c1`: the Potency entry in test [1], in test [3], in test [4], in test [5], in [9] and in test [6] was “inactive” each time. The Potency entry in test [7] was “inactive”.

Turning to `CC(C)[N+](=O)[O-]`, the Potency entry in test [1], in test [3], in [4], in test [5] and in test [7] was “inactive” each time.

With `CC(=O)C(Cl)Cl`, the Potency entry in test [1], in test [3], in test [4], in [5], in [9] and in test [6] was “inactive” throughout. Besides, the Potency result in [7] was “inactive”.

`ClC(Cl)Br`: the Potency result in test [1], in test [3], in test [4], in [5], in test [9] and in test [6] was “inactive” in each case. Besides, in [7], the Potency entry is “inactive”.

Take `Cc1ncc(CNC(=O)N(CCCl)N=O)c(N)n1`: the Potency entry in test [1], in [3], in test [4], in [5], in [9] and in test [6] was “inactive” in each case. Moreover, in test [7], the Potency entry was “inactive”.

Regarding `Nc1cc(Cl)ccc1O`, the Potency in [1] is 1.67 µM (active). The Potency entry in test [3], in test [5], in test [9], in [6] and in test [7] was “inactive” in each case.

Consider `CC1=C(C(=O)Nc2ccccc2)S(=O)(=O)CCO1`, for which the Potency in [1] is 3.06 µM (active). Besides, the Potency result in test [3], in test [4], in test [5], in [9] and in [7] was “inactive” in each case.

On to `Nc1c(Br)cc([N+](=O)[O-])cc1[N+](=O)[O-]`, for which the Potency in test [1] is 31 µM (active). In addition, the Potency result in test [10], in test [5], in [9], in test [6] and in test [7] was “inactive” each time.

Regarding `O=C1CN2CCOC2(c2ccccc2Cl)c2cc(Cl)ccc2N1` (stereo not given), the Potency result in [1], in test [3], in [4], in test [5], in [9] and in test [6] was “inactive” each time. In addition, the Potency entry in test [7] is “inactive”.

The values above are taken from PubChem BioAssay (Tox21).
